Test results taken from the supplement of paper PMC6555819.

What was measured:
Assay in all cases: PBM binding z-score (relative to random genomic background probes); higher = stronger binding; sequences stand for … in GC…GCGATTGACAGCGTAGAATGAAGG
[1] = test system: RARb homodimer (NR concentration 270 nM)
In short: (§1)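 Ligand-free nuclear receptor dimers were bound for 1 h to custom Agilent 4×180K protein-binding microarrays. Detection used antibodies against each partner (one per run). Binding z-scores rest on regression-normalized fluorescence, with random background probes as the reference.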

[2] = test system: RARg:RXRa (NR concentration 270 nM, RXRa partner concentration 90 nM)
In short: as §1

[3] = test system: RARg homodimer (NR concentration 270 nM)
In short: as §1

[4] = test system: RXRa DBDmut IVT, anti-RXR (DBD mutation: RXRa K156A/R161A, NR concentration 90 nM)
In short: as §1

[5] = test system: RXRa homodimer (NR concentration 180 nM)
In short: as §1

[6] = test system: THRa:RXRa (NR concentration 90 nM, RXRa partner concentration 90 nM)
In short: as §1

[7] = test system: THRa homodimer (NR concentration 90 nM)
In short: as §1

[8] = test system: VDR:RXRa (NR concentration 270 nM, RXRa partner concentration 90 nM)
In short: as §1

[9] = test system: VDR homodimer (NR concentration 270 nM)
In short: as §1

CCTGGTAGGTCAATGGTCAGCTAAAGCAGCTCGC
PBM binding z-score [1]: 2.92
PBM binding z-score [2]: 3.75
PBM binding z-score [3]: 4.04
PBM binding z-score [4]: 0.676
PBM binding z-score [5]: 2.66
PBM binding z-score [6]: 1.56
PBM binding z-score [7]: 0.243
PBM binding z-score [8]: 1.33
PBM binding z-score [9]: 0.307

CCGACTGGGGCAGAAAGGTTACCACACCATCCGG
PBM binding z-score [1]: 2.28
PBM binding z-score [2]: 1.77
PBM binding z-score [3]: 1.41
PBM binding z-score [4]: -0.654
PBM binding z-score [5]: 1.84
PBM binding z-score [6]: 1.01
PBM binding z-score [7]: -0.368
PBM binding z-score [8]: 1.15
PBM binding z-score [9]: -0.223

GCTATTAGTTGGAAGGGCAACCGAATGATTCTCG
PBM binding z-score [1]: 0.941
PBM binding z-score [2]: 0.317
PBM binding z-score [3]: 0.522
PBM binding z-score [4]: 0.581
PBM binding z-score [5]: 0.0792
PBM binding z-score [6]: -0.126
PBM binding z-score [7]: -0.242
PBM binding z-score [8]: -0.223
PBM binding z-score [9]: -0.28

TTACCAAGGTGAGCTGAGGTTGTTGATCCAACTC
PBM binding z-score [1]: 0.122
PBM binding z-score [2]: -0.185
PBM binding z-score [3]: 0.109
PBM binding z-score [4]: -0.414
PBM binding z-score [5]: -0.0103
PBM binding z-score [6]: 3.29
PBM binding z-score [7]: 0.439
PBM binding z-score [8]: 0.678
PBM binding z-score [9]: -0.373

TAGCCTAGGTCATGCGGGCCACTATAGTGTCGGC
PBM binding z-score [1]: 2.97
PBM binding z-score [2]: 4.13
PBM binding z-score [3]: 4.41
PBM binding z-score [4]: 0.662
PBM binding z-score [5]: 3.23
PBM binding z-score [6]: 3.15
PBM binding z-score [7]: 0.932
PBM binding z-score [8]: 3.58
PBM binding z-score [9]: 1.08

CGTACGAGGGCATGAGTTGATAGCAAATGCCGAT
PBM binding z-score [1]: 0.825
PBM binding z-score [2]: 1.38
PBM binding z-score [3]: 1.57
PBM binding z-score [4]: 2.36
PBM binding z-score [5]: 1.03
PBM binding z-score [6]: 1.37
PBM binding z-score [7]: -0.172
PBM binding z-score [8]: 1.36
PBM binding z-score [9]: 1.67

CCTGCTGGGCCATTCAGAGGTCATTGATCATATG
PBM binding z-score [1]: 4.1
PBM binding z-score [2]: 4.63
PBM binding z-score [3]: 3.19
PBM binding z-score [4]: 1.05
PBM binding z-score [5]: 3.79
PBM binding z-score [6]: 3.24
PBM binding z-score [7]: 1.12
PBM binding z-score [8]: 4.03
PBM binding z-score [9]: 3.17

CAAACTAGGTCACCGGAAGGACAAAGTCCGCATG
PBM binding z-score [1]: 4.21
PBM binding z-score [2]: 6.38
PBM binding z-score [3]: 6.15
PBM binding z-score [4]: 1.54
PBM binding z-score [5]: 3.82
PBM binding z-score [6]: 3.81
PBM binding z-score [7]: 2.12
PBM binding z-score [8]: 3.49
PBM binding z-score [9]: 1.38

CGTCAAAGTTCAACTAGGGTAACGTAAAGCACGC
PBM binding z-score [1]: 4.3
PBM binding z-score [2]: 5.87
PBM binding z-score [3]: 6.62
PBM binding z-score [4]: 4.69
PBM binding z-score [5]: 5.44
PBM binding z-score [6]: 5.14
PBM binding z-score [7]: 0.583
PBM binding z-score [8]: 5.28
PBM binding z-score [9]: 4.44

CTACCAAGGTGAACCAGGTCGTTGATTACTATTC
PBM binding z-score [1]: 1.75
PBM binding z-score [2]: 1.44
PBM binding z-score [3]: 1.26
PBM binding z-score [4]: 0.903
PBM binding z-score [5]: 1.76
PBM binding z-score [6]: 3.09
PBM binding z-score [7]: 1.85
PBM binding z-score [8]: 4.93
PBM binding z-score [9]: 1.28

CGAACTAGGTCATCCAAGACAGTGAATACATTGA
PBM binding z-score [1]: 2.81
PBM binding z-score [2]: 4.15
PBM binding z-score [3]: 4.88
PBM binding z-score [4]: 2.42
PBM binding z-score [5]: 3.45
PBM binding z-score [6]: 2.84
PBM binding z-score [7]: 0.947
PBM binding z-score [8]: 2.57
PBM binding z-score [9]: 1.06

TCTGGTAGATCAACAGGAGGTTAAGAAAGATCGA
PBM binding z-score [1]: 0.385
PBM binding z-score [2]: 0.66
PBM binding z-score [3]: 0.298
PBM binding z-score [4]: 0.299
PBM binding z-score [5]: 0.827
PBM binding z-score [6]: 0.849
PBM binding z-score [7]: -0.374
PBM binding z-score [8]: 0.61
PBM binding z-score [9]: 0.00452

AGTCAAAGCTCAGGACGAGGTAACGTAAAGCACG
PBM binding z-score [1]: -0.228
PBM binding z-score [2]: 0.0301
PBM binding z-score [3]: 0.2
PBM binding z-score [4]: -0.664
PBM binding z-score [5]: -0.013
PBM binding z-score [6]: 1.86
PBM binding z-score [7]: 1.21
PBM binding z-score [9]: -0.138

AATACAGGGTCATCGTAGGCCAGAGTCCGCACAG
PBM binding z-score [1]: 3.75
PBM binding z-score [2]: 5.73
PBM binding z-score [3]: 5.28
PBM binding z-score [4]: 3.35
PBM binding z-score [5]: 6.62
PBM binding z-score [6]: 4.68
PBM binding z-score [7]: 1.62
PBM binding z-score [8]: 5.19
PBM binding z-score [9]: 3.38

ATCTCTAGTTAAAGTTCAGTGAAAGATCGATAGA
PBM binding z-score [1]: 2.53
PBM binding z-score [2]: 1.88
PBM binding z-score [3]: 2.04
PBM binding z-score [4]: 1.84
PBM binding z-score [5]: 1.22
PBM binding z-score [6]: 0.988
PBM binding z-score [7]: 0.202
PBM binding z-score [8]: 1.64
PBM binding z-score [9]: 2.47

TGTAGCAGGCCAGAGGGTCACTCAAGAGGTACGG
PBM binding z-score [1]: 2.85
PBM binding z-score [2]: 2.8
PBM binding z-score [3]: 2.7
PBM binding z-score [4]: -1.32
PBM binding z-score [5]: 2.64
PBM binding z-score [6]: 1.59
PBM binding z-score [7]: -0.464
PBM binding z-score [8]: 1.46
PBM binding z-score [9]: 0.427

ACTAGCAGGCCAAGGGCCACTCAAGATTAGTCCG
PBM binding z-score [1]: 0.598
PBM binding z-score [2]: 0.143
PBM binding z-score [3]: 0.443
PBM binding z-score [4]: -0.506
PBM binding z-score [5]: 0.0111
PBM binding z-score [6]: -0.212
PBM binding z-score [7]: -0.921
PBM binding z-score [8]: -0.798
PBM binding z-score [9]: -0.964

AGAACGAGGGCAATGAGTTAATAGCACGGGTGGC
PBM binding z-score [1]: 1.08
PBM binding z-score [2]: 1.43
PBM binding z-score [3]: 1.51
PBM binding z-score [4]: 1.74
PBM binding z-score [5]: 0.7
PBM binding z-score [6]: 0.999
PBM binding z-score [7]: -0.107
PBM binding z-score [9]: 1.99

GCGACTGGGGCAAAGGAGGTTACCATAAGGTTGG
PBM binding z-score [1]: 1.87
PBM binding z-score [2]: 1.1
PBM binding z-score [3]: 1.14
PBM binding z-score [4]: -0.468
PBM binding z-score [5]: 1.12
PBM binding z-score [6]: 3.4
PBM binding z-score [7]: 0.609
PBM binding z-score [8]: 1.26
PBM binding z-score [9]: 0.291

GGAACGAGGGCGTTCGAGTTGATAGCATGGCGAT
PBM binding z-score [1]: -0.589
PBM binding z-score [2]: 0.0515
PBM binding z-score [3]: 0.202
PBM binding z-score [4]: 2.26
PBM binding z-score [5]: -0.0265
PBM binding z-score [6]: 2.16
PBM binding z-score [7]: -1.11
PBM binding z-score [8]: 2.22
PBM binding z-score [9]: 2.02

TTACCAAGGTGGAGGTCGTTGATCCCTCTGTAGA
PBM binding z-score [1]: 1.15
PBM binding z-score [2]: 0.155
PBM binding z-score [3]: -0.0331
PBM binding z-score [4]: 0.0989
PBM binding z-score [5]: 1.41
PBM binding z-score [6]: 1.4
PBM binding z-score [7]: 0.145
PBM binding z-score [9]: 1.32

CCTTACGGGTCACGAGGTTAGAGCACGACGAGCG
PBM binding z-score [1]: 3.63
PBM binding z-score [2]: 6.04
PBM binding z-score [3]: 5.46
PBM binding z-score [4]: 2.04
PBM binding z-score [5]: 6.47
PBM binding z-score [6]: 3.45
PBM binding z-score [7]: 0.765
PBM binding z-score [8]: 4.98
PBM binding z-score [9]: 1.84

CGTCCAAGGTCAAGGTAAGTGAAAGAGACTCGAA
PBM binding z-score [1]: 4.02
PBM binding z-score [2]: 6.03
PBM binding z-score [3]: 7.08
PBM binding z-score [4]: 3.26
PBM binding z-score [5]: 5.48
PBM binding z-score [6]: 3.97
PBM binding z-score [7]: 2.14
PBM binding z-score [8]: 3.76
PBM binding z-score [9]: 1.56

CCAATTAGTTGACCATAAGGGCAACCGAAGCTCG
PBM binding z-score [1]: 2.16
PBM binding z-score [2]: 1.22
PBM binding z-score [3]: 1.02
PBM binding z-score [4]: 0.647
PBM binding z-score [5]: 0.634
PBM binding z-score [6]: 1.98
PBM binding z-score [7]: 1.5
PBM binding z-score [8]: 0.678
PBM binding z-score [9]: 0.962

ATCTCTAGGTAAAGATAGTTAAGTGAATGCAAAT
PBM binding z-score [1]: -0.639
PBM binding z-score [2]: 0.108
PBM binding z-score [3]: 0.448
PBM binding z-score [4]: -0.348
PBM binding z-score [5]: -0.199
PBM binding z-score [6]: 0.104
PBM binding z-score [7]: -0.211
PBM binding z-score [8]: 0.487
PBM binding z-score [9]: -0.177

ATCGAAAGGCCGACGAGGTGAGTATACACCGTTT
PBM binding z-score [1]: 0.596
PBM binding z-score [2]: 0.783
PBM binding z-score [3]: 1.08
PBM binding z-score [4]: -0.604
PBM binding z-score [5]: 0.344
PBM binding z-score [6]: 1.5
PBM binding z-score [7]: 0.378
PBM binding z-score [8]: 0.176
PBM binding z-score [9]: -0.425
